Laboratory results: PubChem BioAssay AID1159580 (chemical genetic matrix, 2015)
Several values for one entry are separate records, joined by “and”; a condition that tells them apart may be missing. Identical values can stand only once. Out of some 5,500 compounds screened, about 2,000 (36%) were called active. Another 18% or so got no clear call; they are omitted. Rule as the data show it: active = normalized growth mostly below about 0.91 (no sharp cut-off); inconclusive = no clear call, values can overlap the other calls; inactive = mostly above about 0.92. The list shows a part of the results.

Assay: chemical genetic growth profiling, strain panel (AID 1159580);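 also: tested at 20 µM; growth read once vehicle control cultures reached saturation at 30 °C; 1 = growth at the plate median or of vehicle wells; lower values mean less growth of the strain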
Conditions: S. cerevisiae deletion strains, growth OD

Measured: normalized growth

C[C@@H]1O[C@@H](O[C@H]2CC[C@]3(C=O)C4CC[C@]5(C)[C@@H](C6=CC(=O)OC6)CC[C@]5(O)C4CC[C@]3(O)C2)[C@H](O)[C@H](O)[C@H]1O (stereo not given in full)
inactive: locus YAL021C, strain ccr4, hits give low values 1.02 | locus YAL026C, strain drs2, hits give low values 0.997 | locus YAL030W, strain snc1, hits give low values 0.998 | locus YBL061C, strain skt5, hits give low values 0.991 | locus YBR009C, strain hhf1, hits give low values 0.979 | locus YBR021W, strain FUR4, hits give low values 1.05 | locus YBR023C, strain chs3, hits give low values 0.999 | locus YBR171W, strain sec66, hits give low values 0.992 | locus YBR229C, strain ROT2, hits give low values 0.962 | locus YBR231C, strain swc5, hits give low values 0.987 | locus YBR279W, strain paf1, hits give low values 1 | locus YCL011C, strain gbp2, hits give low values 0.999 | locus YCL016C, strain dcc1, hits give low values 0.996 | locus YCL029C, strain bik1, hits give low values 0.985 | locus YCL061C, strain MRC1, hits give low values 1 | locus YCL069W, strain vba3, hits give low values 1.01 | locus YCR088W, strain abp1, hits give low values 0.997 | locus YDL005C, strain med2, hits give low values 0.999 | locus YDL035C, strain GPR1, hits give low values 0.999 | locus YDL040C, strain nat1, hits give low values 0.978 | locus YDL074C, strain BRE1, hits give low values 1.05 | locus YDL101C, strain DUN1, hits give low values 0.976 | locus YDL134C, strain PPH21, hits give low values 0.989 | locus YDL185W, strain tfp1, hits give low values 0.987 | locus YDL192W, strain arf1, hits give low values 0.99 | locus YDR001C, strain nth1, hits give low values 1 | locus YDR069C, strain doa4, hits give low values 0.984 | locus YDR101C, strain arx1, hits give low values 1.02 | locus YDR137W, strain rgp1, hits give low values 1.01 | locus YDR150W, strain NUM1, hits give low values 0.995 | locus YDR159W, strain sac3, hits give low values 0.95 | locus YDR162C, strain NBP2, hits give low values 0.934 | locus YDR195W, strain ref2 0.927 | locus YDR297W, strain sur2, hits give low values 0.996 | locus YDR318W, strain mcm21, hits give low values 0.979 | locus YDR334W, strain swr1, hits give low values 0.998 | locus YDR335W, strain msn5, hits give low values 1 | locus YDR388W, hits give low values 0.999 | locus YDR392W, strain spt3, hits give low values 0.88 | locus YDR502C, strain sam2, hits give low values 0.982 | locus YEL003W, strain gim4, hits give low values 0.999 | locus YEL037C, strain rad23, hits give low values 1.01 | locus YEL061C, strain CIN8 (second series), hits give low values 1 | locus YEL061C, strain CIN8, hits give low values 0.996 | locus YER015W, strain faa2, hits give low values 0.992 | locus YER016W, strain bim1, hits give low values 0.99 | locus YER110C, hits give low values 0.985 | locus YER111C, strain swi4, hits give low values 0.988 | locus YER155C, strain BEM2 (second series), hits give low values 0.978 | locus YER155C, strain BEM2, hits give low values 1.01 | locus YER167W, strain BCK2, hits give low values 0.999 | locus YFR010W, strain ubp6, hits give low values 0.999 | locus YGL078C, strain dbp3, hits give low values 0.989 | locus YGL086W, strain mad1, hits give low values 1.04 | locus YGL167C, strain pmr1, hits give low values 0.982 | locus YGL173C, strain kem1, hits give low values 0.99 | locus YGL227W, strain vid30, hits give low values 0.99 | locus YGL240W, strain doc1, hits give low values 0.969 | locus YGL248W, strain PDE1, hits give low values 0.976 | locus YGL253W, strain hxk2, hits give low values 0.992 | locus YGR078C, strain PAC10, hits give low values 0.974 | locus YGR135W, strain pre9, hits give low values 0.966 | locus YGR229C, strain SMI1, hits give low values 0.987 | locus YGR252W, strain gcn5, hits give low values 0.953 | locus YHR013C, strain ard1, hits give low values 0.954 | locus YHR027C, strain rpn1, hits give low values 0.996 | locus YHR030C, strain SLT2, hits give low values 1.01 and 0.997 | locus YHR079C, strain IRE1 (second series), hits give low values 1.01 | locus YHR079C, strain IRE1, hits give low values 0.992 | locus YHR094C, strain hxt1, hits give low values 0.986 | locus YHR129C, strain ARP1, hits give low values 1 | locus YHR142W, strain chs7, hits give low values 1.03 | locus YHR200W, strain rpn10, hits give low values 1 | locus YIL066C, strain RNR3, hits give low values 0.984 | locus YIL073C, strain SPO22, hits give low values 1.02 | locus YIL125W, strain kgd1, hits give low values 0.988 | locus YIR030C, strain dcg1, hits give low values 0.995 | locus YJL092W, strain hpr5, hits give low values 1 | locus YJL095W, strain BCK1 (second series), hits give low values 0.998 | locus YJL095W, strain BCK1, hits give low values 0.965 and 0.985 | locus YJL115W, strain asf1, hits give low values 0.999 | locus YJL129C, strain trk1, hits give low values 1.01 | locus YJL134W, strain LCB3, hits give low values 0.994 | locus YJL154C, strain vps35, hits give low values 1.01 | locus YJL164C, strain tpk1, hits give low values 1.01 | locus YJL166W, strain qcr8, hits give low values 0.99 | locus YJL168C, strain set2, hits give low values 0.99 | locus YJL187C, strain SWE1 (second series), hits give low values 0.97 | locus YJL187C, strain SWE1, hits give low values 1 | locus YJR043C, strain POL32, hits give low values 0.99
